ALDH1A1 block = ALDH1A1 (human) enzyme inhibition | P00352 | Purified ALDH1A1, NADH fluorescence, propionaldehyde substrate | Potency, µM (doses to about 75.3 µM), for inactives: at the top dose activity, negative = inhibition, actives largely listed as inhibitors | 220,000 tested, 7.3% active;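 also: potency is read from the fitted curve at half-maximal effect; plate controls were no enzyme wells and a reference inhibitor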
PNC assembly inh = blocks assembly of the perinucleolar compartment. activity change (PNC), negative = inhibition, % at 10 µM. AID 2417. PC3M PTB-GFP, PNC prevalence imaging, 16 h; active compounds read low. 140,000 tested, 3.1% active;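 active = readout at or below -70, meaning at least 70% loss of cells showing the perinucleolar compartment, a nuclear body marking cancer cells; inconclusive = readout between -30 and a set limit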;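 also: plate controls were DMSO wells for no effect and camptothecin positive control wells for full effect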
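Read-out is percentage of cells bearing a perinucleolar compartment, from automated 20x imaging of fixed, Hoechst-stained PC3M PTB-GFP cells. Cells were seeded 4 h, then exposed 16 h to compound (23 nl of library stock) in duplicate plates.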
HPGD block = blocks human HPGD enzyme activity. P15428. purified HPGD, NADH fluorescence kinetic, PGE2 substrate. Potency, µM, inactives show top-dose activity change, negative = inhibition, most hits filed as inhibitors. 150,000 tested, 4.3% active. AID 894; also: potency is read from the fitted curve at half-maximal effect
Target sequence (P15428 whole entry, looked up): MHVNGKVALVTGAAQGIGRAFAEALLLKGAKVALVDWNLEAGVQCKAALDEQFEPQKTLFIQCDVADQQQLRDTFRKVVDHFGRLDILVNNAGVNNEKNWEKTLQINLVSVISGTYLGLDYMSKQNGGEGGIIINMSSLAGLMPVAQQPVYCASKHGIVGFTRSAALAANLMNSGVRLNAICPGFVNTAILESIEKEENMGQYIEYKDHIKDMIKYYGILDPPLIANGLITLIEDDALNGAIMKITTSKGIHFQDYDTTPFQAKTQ
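20 nM HPGD preincubated 15 min at room temperature with compound in 50 mM Tris-HCl pH 8, 0.01% Tween 20. Started with 1 mM NAD+ and 30 uM prostaglandin E2; NADH fluorescence (360/450 nm) read 5 times over 30-s intervals, last minus first.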
An asterisk follows results filed as active; [ ] = remark or other dose. Only some compounds are listed: those with a hit (about 11% of all), similar ones and a draw of the others. Unless noted, calls follow the shape of the dose curve; as a rule, active = well fitted inhibition curve with a large enough effect (not every such curve was filed as active); inconclusive = small, poorly fitted or top-dose-only effect, or another doubt; inactive = no such curve, though single readings can be large or run the other way. Unless noted, % is scaled to controls: 0 for no effect and ±100 for the full control effect.

For Cc1ncc(N=Nc2ccccc2Cl)c(-c2ccccc2)n1 the results were ALDH1A1 block -1%, PNC assembly inh 29 and HPGD block inconclusive.
`CCN(CC)C(=O)CSc1nc2ccccc2c(=O)n1CC` gave ALDH1A1 block -8%, PNC assembly inh 0 and HPGD block -13%.
For CC1=C(C(=O)OCC(C)C)C23C(=O)c4ccccc4C2(O1)OC(N)=C3C#N (stereo unspecified) the results were ALDH1A1 block -3%, PNC assembly inh inconclusive and HPGD block -5%.
`O=C(NCc1ccc2c(c1)OCO2)C1CCC(CNS(=O)(=O)c2ccccc2)CC1` (stereo unspecified) gave ALDH1A1 block 6.3µM*, PNC assembly inh 320 and HPGD block -26%.
Cc1cc(C)c(-c2c(O)c3cccc4c3n(c2=O)CCC4)c(C)c1 was read as ALDH1A1 block -1%, PNC assembly inh -100* and HPGD block inconclusive.
O=C(c1csnn1)N1CCC2(CC1)CCN(c1ccccc1)CC2 was read as ALDH1A1 block 13% and HPGD block -12%.
CCCCOC(=O)c1ccc(O)cc1 was read as ALDH1A1 block 16%, PNC assembly inh 15 and HPGD block -17%.
`O=C(N/N=C/c1ccc[nH]1)c1ccc(Cl)cc1` gave ALDH1A1 block -3%, PNC assembly inh 12 and HPGD block -16%.
O=C(CNS(=O)(=O)c1ccccc1)OCC(=O)c1ccc(OC(=O)c2ccccc2)cc1 was read as ALDH1A1 block -2%, PNC assembly inh 82 and HPGD block -3%.
CCOc1cc(C(=O)CCC(=O)OCC(=O)N2c3ccccc3NC(=O)C2(C)C)ccc1O was read as ALDH1A1 block 14µM*, PNC assembly inh -21 and HPGD block -10%.
CCN(CC)S(=O)(=O)c1cccc(-c2nnc(SCC(=O)NC3CCCCCCC3)n2N)c1 was read as ALDH1A1 block -2%, PNC assembly inh 3 and HPGD block 6%.
Screening Cn1c(=O)[nH]c(=O)c2c1nc(N1CCN(Cc3ccccc3)CC1)n2CCCc1ccccc1 returned ALDH1A1 block inconclusive, PNC assembly inh -30 and HPGD block -12%.
`CCOc1ccc(N/C=C/C(=O)c2ccccc2)c([N+](=O)[O-])c1` gave ALDH1A1 block 100%, PNC assembly inh 16 and HPGD block -17%.
`CCOCCOC(=O)COc1ccc2c(-c3ccccc3)cc(=O)oc2c1` gave ALDH1A1 block 18µM*, PNC assembly inh -17 and HPGD block 25µM*.
`C=CCNS(=O)(=O)c1nc(C)c(Cl)c(C)c1C#N` gave ALDH1A1 block -4%, PNC assembly inh -85* and HPGD block -13%.
`O=C1c2ccccc2C(=O)N1Nc1ccccc1` gave ALDH1A1 block -5%, PNC assembly inh -106* and HPGD block -6%.
Screening [O-]C1=N/[N+](=C/c2ccccc2Cl)CC1 returned ALDH1A1 block inconclusive, PNC assembly inh 20 and HPGD block -4%.
Screening O=C(O)c1nn(-c2ccccc2-c2n[nH]c(=O)[nH]c2=O)c(=O)[nH]c1=O returned ALDH1A1 block 6%[13.5 µM] and HPGD block -7%.
Screening COc1ccc(NC(=S)N(Cc2ccc(N(C)C)cc2)Cc2ccco2)cc1 returned ALDH1A1 block 11µM*, PNC assembly inh 61 and HPGD block -25%.
For CC1CC2=C(C(=O)O1)C(c1ccc(Cl)cc1)Nc1ccccc1N2 (stereo unspecified) the results were ALDH1A1 block 3%, PNC assembly inh -10 and HPGD block -6%.
`O=C(Nc1ccc(Cl)cc1)OCCn1nnnc1C(c1ccccc1)N1CCOCC1` (stereo unspecified) gave ALDH1A1 block -1%, PNC assembly inh -29 and HPGD block -17%.
Screening Cc1ccc(NC(=O)CN2C(=O)S/C(=C/c3ccc(-c4cc(C(=O)O)ccc4C)o3)C2=O)cc1C returned ALDH1A1 block inconclusive, PNC assembly inh 8 and HPGD block 32µM*.
For O=C1C2C(C(=O)N1/N=C/c1cc(Br)cc([N+](=O)[O-])c1O)C1C=CC2C12CC2 (stereo unspecified) the results were ALDH1A1 block inconclusive, PNC assembly inh -25 and HPGD block -17%.
For CCOC(=O)c1c(-c2ccccc2)csc1NC(=O)/C(C#N)=C/c1ccc(O)c(OC)c1 the results were ALDH1A1 block inconclusive, PNC assembly inh 10 and HPGD block -22%.
`CCN(Cc1ccccc1)C(=O)c1ccc(CNS(=O)(=O)c2ccc(C)cc2)cc1` gave ALDH1A1 block 2µM*, PNC assembly inh inconclusive and HPGD block inconclusive.
For O=C(CN1C(=O)c2ccccc2S1(=O)=O)NCc1ccccc1Cl the results were ALDH1A1 block -4%, PNC assembly inh -119* and HPGD block -7%.
Screening CCOC(=O)c1c(NC(=O)COC(=O)c2c(C)noc2C)sc2c1CCC2 returned ALDH1A1 block inconclusive, PNC assembly inh 92 and HPGD block inconclusive.
O=C(OCc1ccco1)c1ccc(S(=O)(=O)N2CCCCC2)cc1 was read as ALDH1A1 block 28µM*, PNC assembly inh 21 and HPGD block -16%.
CCN(CC)C(=O)c1[nH]cnc1C(=O)N[C@@H](C)C(=O)OC(C)(C)C was read as ALDH1A1 block 1%.
For Cc1ccc(CNC(=O)CCOc2ccc(C(C)(C)C)cc2)cc1 the results were ALDH1A1 block 11%, PNC assembly inh -26 and HPGD block -5%.
For CC1CCN(c2ncnc3nc[nH]c23)CC1 the results were ALDH1A1 block 6%, PNC assembly inh -10 and HPGD block -9%.
`S=C=Nc1cccc(NC(=S)NCCCCNC(=S)Nc2cccc(N=C=S)c2)c1` gave ALDH1A1 block inconclusive and HPGD block -12%.
Screening CCCOC(=O)c1ccc(Oc2cn[nH]c2-c2ccc(OCC)cc2O)cc1 returned ALDH1A1 block -1%, PNC assembly inh -117* and HPGD block -18%.
`O=C(CN1CCN(c2ccc(O)cc2)CC1)Nc1cc([N+](=O)[O-])ccc1Cl` gave ALDH1A1 block 11µM*, PNC assembly inh 19 and HPGD block -8%.
`CC1(C)CC(=O)c2cc(NC(=O)c3ccc(F)cc3)c(=O)oc2C1` gave ALDH1A1 block 7%.
Screening O=C(O)CCCCNCc1ccccc1 returned ALDH1A1 block 2%, PNC assembly inh -13 and HPGD block -10%.
COc1cc(C(Nc2ccc(S(=O)(=O)N3CCC(C)CC3)cc2)C(=O)NCC2CCCO2)cc(OC)c1OC (stereo unspecified) was read as ALDH1A1 block 3.5µM*, PNC assembly inh -3 and HPGD block -11%.
Screening CCOC(=O)c1cc(-c2ccccc2)sc1NC(=O)CC returned ALDH1A1 block inconclusive, PNC assembly inh -16 and HPGD block inconclusive.
Screening COc1ccc(-n2c(=O)c3c4c(sc3n(Cc3cccc(F)c3)c2=O)CN(C(C)=O)CC4)c(OC)c1 returned ALDH1A1 block 10%.
`CNS(=O)(=O)c1ccc(Cl)nc1` gave ALDH1A1 block 9%, PNC assembly inh 17 and HPGD block -9%.
Screening CC(=O)Oc1ccc2c(=O)c(N3C(=O)c4ccccc4C3=O)c(C)oc2c1 returned ALDH1A1 block -4%, PNC assembly inh -91* and HPGD block 25µM*.
`CCOC(=O)c1[nH]c2ccccc2c1N=CN(CC)CC` gave ALDH1A1 block 11%, PNC assembly inh -18 and HPGD block -15%.
CCOC(=O)N1CCN(C(=O)c2ccc(CNS(=O)(=O)c3ccc(OC)cc3)cc2)CC1 was read as ALDH1A1 block -17%, PNC assembly inh -26 and HPGD block -9%.
N#Cc1ccsc1NC(=O)CSc1ncn[nH]1 was read as ALDH1A1 block -8%, PNC assembly inh -23 and HPGD block -17%.
COc1ccc(N=C2SCC(c3ccccc3)=NN2C)cc1 was read as ALDH1A1 block -3%.
`COCCSc1nnc(NC(=O)CSCc2ccccc2)s1` gave ALDH1A1 block inconclusive, PNC assembly inh -23 and HPGD block -16%.

Screening results as filed in PubChem BioAssay.
